Screening results from PubChem BioAssay.
Many of the other results were omitted from the sample, so hits are more common in it than they were.
NS1 inh – influenza NS1 inhibition. 270,000 tested, 0.4% active. Potency, µM (titrated, usually from 46.1 µM). AID 2326; calls by dose curve; also: actives are rising curves; nearly all actives have a fitted effect of over 50% in size
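Read-out: OD600 growth recovery of NS1-expressing budding yeast. Cells grown overnight at 30C in -URA glucose medium, washed, resuspended and diluted 1:100 in 2% galactose assay medium, pH 6.0. Same strain lacking NS1 served as positive control.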
CHX counter – counter-screen hit for Shiga toxin inhibitors, cycloheximide; cell reporter, cycloheximide protein synthesis inhibition counterscreen; AID 2314; max response, %; 300,000 tested, 12% active; in the data active = max response mostly above about 13%, no sharp cut-off; inactive = mostly below about 14%; also: read at 38.3 µM for the half of the compounds with a filed dose
LmPK inhibitor – inhibitors of Leishmania mexicana pyruvate kinase. Q27686. purified LmPK, Kinase-Glo ATP luminescence, 1 h. Potency, µM (series often up to 57.5 µM), hits mostly inhibitors. 290,000 tested, 0.37% active
Target sequence (Q27686 whole entry, looked up): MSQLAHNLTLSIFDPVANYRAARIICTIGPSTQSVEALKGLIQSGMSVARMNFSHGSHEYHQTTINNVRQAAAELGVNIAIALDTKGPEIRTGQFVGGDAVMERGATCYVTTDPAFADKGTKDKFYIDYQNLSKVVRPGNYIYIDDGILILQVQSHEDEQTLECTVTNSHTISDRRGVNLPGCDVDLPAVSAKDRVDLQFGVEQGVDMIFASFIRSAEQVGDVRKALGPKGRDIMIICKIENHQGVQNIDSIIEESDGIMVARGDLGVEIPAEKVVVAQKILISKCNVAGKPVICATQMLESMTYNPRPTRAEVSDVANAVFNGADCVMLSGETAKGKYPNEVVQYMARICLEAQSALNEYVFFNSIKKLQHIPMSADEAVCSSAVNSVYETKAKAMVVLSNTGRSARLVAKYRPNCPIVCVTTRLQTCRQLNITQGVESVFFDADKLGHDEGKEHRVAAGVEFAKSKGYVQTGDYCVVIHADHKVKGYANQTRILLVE
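Kinase-Glo luminescence read after 1 h RT reaction of 0.1 nM LmPK with 0.5 mM PEP and 0.1 mM ADP. Activity scaled between uninhibited and enzyme-free controls.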
SARS PLP yeast – blocks SARS-CoV papain-like protease in a yeast assay. S. cerevisiae expressing SARS-CoV PLpro, growth rescue. 330,000 tested, 0.19% active. Potency, µM (top dose mostly 32.9 µM), usual class: activators; calls by dose curve; also: nearly all actives have a fitted effect of over 55% in size
Tb PYK inh – inhibitors of Trypanosoma brucei pyruvate kinase | Q57TT1 | TbPYK enzyme, Kinase-Glo Plus ATP luminescence, 45 min | Potency, µM (titrated, usually from 76.8 µM), most hits filed as inhibitors | 410,000 tested, 0.12% active | AID 624173; also: nearly all actives have a fitted effect of over 50% in size
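T. brucei PYK with substrate was exposed to pin-transferred compounds across a concentration series, then started with 130 uM ADP (final). After 45 min at room temperature, Kinase-Glo Plus luminescence was read, normalized and curve-fitted.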
Shiga toxin inh – blocks Shiga toxin action in Vero cells; Vero cells, Shiga toxin protein synthesis inhibition reporter; 290,000 tested, 9.2% active; AID 2315; inhibition, % at 38.7 µM; in the data active = inhibition mostly above about 28%, no sharp cut-off; inactive = mostly below about 43%
A number is an active result. Unless noted, calls follow the shape of the dose curve; as a rule, active = well fitted curve in the direction sought with a large enough effect; inconclusive = small, poorly fitted or top-dose-only effect, or another doubt; inactive = no such curve, though single readings can be large; an effect the other way counts as inactive or inconclusive.

Results for CC(=O)c1ccc(OC(=O)N(C)c2ccccc2)cc1 ?
NS1 inh: inactive; CHX counter: 36; LmPK inhibitor: inactive; SARS PLP yeast: inactive; Tb PYK inh: inactive; Shiga toxin inh: 66

What do the screens show for `COc1ccc(CCNS(=O)(=O)c2csc(C(N)=O)c2)cc1OC`?
NS1 inh: inactive; CHX counter: inactive; LmPK inhibitor: inactive; SARS PLP yeast: inactive; Tb PYK inh: inactive; Shiga toxin inh: inactive

Results for Cc1ccc(OCC(=O)NNC(=O)c2cc(S(=O)(=O)N(C)C)ccc2N2CCCC2)cc1 ?
Tb PYK inh: inactive

What do the screens show for `CC(=O)c1cc(C#N)c(SCC(=O)OC(C)(C)C)nc1C`?
NS1 inh: inactive; CHX counter: 19; LmPK inhibitor: inactive; SARS PLP yeast: inactive; Tb PYK inh: inactive; Shiga toxin inh: inactive

How did CC(C)n1ncc(N2CCOCC2)c(Cl)c1=O do in these assays?
NS1 inh: inactive; CHX counter: 14; LmPK inhibitor: inactive; SARS PLP yeast: inactive; Tb PYK inh: inactive; Shiga toxin inh: inactive

What do the screens show for `O=C(Nc1ccc(Oc2ccc(Br)cc2)cc1)C1=CC=CN2CCS(=O)(=O)N=C12`?
SARS PLP yeast: inactive; Tb PYK inh: inactive

What do the screens show for `O=C(NCC(c1cccs1)S(=O)(=O)c1cccs1)c1cccc(F)c1` (centres undefined)?
Tb PYK inh: inactive

What do the screens show for `O=c1[nH]cnc2cc(-c3ccccc3)sc12`?
NS1 inh: inactive; CHX counter: 47.9; LmPK inhibitor: inactive; SARS PLP yeast: inactive; Tb PYK inh: inactive; Shiga toxin inh: 118.3

Results for Cc1ccc(C)c(NC(=O)Cn2c(=O)n(CC(=O)NCCc3ccccc3)c(=O)c3ccccc32)c1 ?
Tb PYK inh: inactive

How did COc1cccc(/C=N/NC(=O)Cn2nc(C)c([N+](=O)[O-])c2C)c1O do in these assays?
NS1 inh: inactive; CHX counter: inactive; LmPK inhibitor: inactive; SARS PLP yeast: inactive; Tb PYK inh: inactive; Shiga toxin inh: inactive

What do the screens show for `COc1ccc(NC2=CC(=O)CC(c3ccccc3)C2)cc1` (centres undefined)?
NS1 inh: inactive; CHX counter: 21.7; LmPK inhibitor: inactive; SARS PLP yeast: inactive; Tb PYK inh: inactive; Shiga toxin inh: inactive

How did Cc1ccc(NC(=O)c2cccc(C(=O)OC(C)C)n2)c(Br)c1 do in these assays?
CHX counter: 22.9; LmPK inhibitor: inactive; SARS PLP yeast: inactive; Tb PYK inh: inactive; Shiga toxin inh: 74.6

Results for Cc1cc(=O)oc(C)c1C(=O)OCC(=O)c1ccccc1 ?
NS1 inh: inactive; CHX counter: 29.6; LmPK inhibitor: inactive; SARS PLP yeast: inactive; Tb PYK inh: inactive; Shiga toxin inh: inactive

How did CN(C)C=Nc1ccc2nn(-c3ccccc3)nc2c1 do in these assays?
NS1 inh: inactive; CHX counter: 43.4; LmPK inhibitor: inactive; SARS PLP yeast: inconclusive; Tb PYK inh: inactive; Shiga toxin inh: 92.7

What do the screens show for `CC(=O)C1=C(O)C(=O)N(c2ccccn2)C1c1ccc(Cl)cc1` (centres undefined)?
NS1 inh: inactive; CHX counter: 27.2; LmPK inhibitor: inactive; SARS PLP yeast: inactive; Tb PYK inh: inactive; Shiga toxin inh: 65.8

Results for COC(=O)c1c(-c2cccs2)csc1NC(=O)COc1c(C)ccc(C)c1C ?
Tb PYK inh: inactive

What do the screens show for `CCOC(=O)Cn1c(=N)n(Cc2ccc(C(C)(C)C)cc2)c2ccccc21`?
Tb PYK inh: inactive

Results for CCc1ccc(-n2nc(C)c3c(C)cc(=O)n(CC(=O)N(CC)Cc4ccccc4)c32)cc1 ?
Tb PYK inh: inactive

Results for CCc1ccc(S(=O)(=O)NCc2nc3cccnc3n2Cc2cccc(OC)c2)cc1 ?
Tb PYK inh: inactive

What do the screens show for `O=C(N/N=C/c1ccc2c(c1)OCO2)c1ccc(NC(=O)c2ccc(F)cc2)cc1`?
NS1 inh: inactive; CHX counter: inactive; LmPK inhibitor: inactive; SARS PLP yeast: inactive; Tb PYK inh: inactive; Shiga toxin inh: inactive

How did Cc1cc(Nc2ccccc2)nn1C(=O)c1ccc(Cl)cc1 do in these assays?
NS1 inh: inactive; CHX counter: 49; LmPK inhibitor: inactive; SARS PLP yeast: inactive; Tb PYK inh: inactive; Shiga toxin inh: 156

How did O=C(CSc1nc2ccsc2c(=O)n1-c1ccc(Cl)cc1)NCc1ccc(Cl)cc1 do in these assays?
Tb PYK inh: inactive

How did CCOC(=O)C(=O)N1CCC(C(=O)OCC)CC1 do in these assays?
NS1 inh: inactive; CHX counter: 28.0; LmPK inhibitor: inactive; SARS PLP yeast: inactive; Tb PYK inh: inactive; Shiga toxin inh: inactive

What do the screens show for `Cn1c2ccccc2c2cc(/C=N/NC(=O)c3ccc(O)cc3O)ccc21`?
NS1 inh: inactive; CHX counter: 32; LmPK inhibitor: inactive; SARS PLP yeast: inactive; Tb PYK inh: inactive; Shiga toxin inh: 72

What do the screens show for `CCCc1cc(=O)oc2c(C)c(OCC(=O)Nc3cccnc3)ccc12`?
NS1 inh: inactive; CHX counter: inactive; LmPK inhibitor: inactive; SARS PLP yeast: inactive; Tb PYK inh: inactive; Shiga toxin inh: inactive

Results for O=C(NCCc1cccc(Cl)c1)c1ccc2c(c1)OCO2 ?
NS1 inh: inactive; CHX counter: 32; LmPK inhibitor: inactive; SARS PLP yeast: inactive; Tb PYK inh: inactive; Shiga toxin inh: 56

Results for COc1ccccc1CNC(=O)CCc1c(C)c2cc3c(C)c(C)oc3cc2oc1=O ?
Tb PYK inh: inactive

Results for Cc1ccc(C(=O)OCC(=O)Nc2ccc(C)c(S(=O)(=O)N3CCCCC3)c2)o1 ?
Tb PYK inh: inactive

Results for C=C1/C(=C\C=C2/CCC[C@@]3(C)[C@@H]([C@H](C)OCCC(C)(C)O)CC[C@@H]23)C[C@@H](O)C[C@@H]1O ?
Tb PYK inh: inactive

What do the screens show for `Cc1ccc(-c2nn(-c3ccccc3)cc2NC(=O)CCl)cc1`?
CHX counter: 40.6; LmPK inhibitor: inactive; SARS PLP yeast: inactive; Tb PYK inh: inactive; Shiga toxin inh: inactive

How did COc1ccc(C(=O)Nn2c(SCC(=O)c3ccc(Cl)cc3)nc3ccccc3c2=O)cc1 do in these assays?
NS1 inh: inactive; CHX counter: 16.8; LmPK inhibitor: inactive; SARS PLP yeast: inactive; Tb PYK inh: inactive; Shiga toxin inh: inactive

What do the screens show for `NC(=O)C1CCN(C(=O)CCSCc2ccccc2)CC1`?
NS1 inh: inactive; CHX counter: 24; LmPK inhibitor: inactive; SARS PLP yeast: inconclusive; Tb PYK inh: inactive; Shiga toxin inh: inactive

Results for COc1cccc(CNc2cc(C)ccn2)c1O ?
NS1 inh: inactive; CHX counter: 39; LmPK inhibitor: inactive; SARS PLP yeast: inactive; Tb PYK inh: inactive; Shiga toxin inh: 51

Results for CCc1ccc(C(=O)/C=C/c2cnn(C)c2C)s1 ?
NS1 inh: inactive; CHX counter: 23; LmPK inhibitor: inactive; SARS PLP yeast: inactive; Shiga toxin inh: 34
